From PubChem BioAssay
Most compounds without a hit are left out; they make up all but 19% or so of the library.
TDP1 cell noCPT – qHTS for Inhibitors of human tyrosyl-DNA phosphodiesterase 1 (TDP1): qHTS in cells in absence of CPT | Potency, µM (top dose mostly 46.2 µM), for the others: at the highest dose activity change, negative = growth inhibition, actives largely listed as inhibitors | actives 15% (n = 420,000) | DT40 Tdp1-/- hTDP1 cells, no CPT, ATP luminescence, 48 h; further: potency means the concentration at half of the fitted maximal effect; nearly all actives have a fitted effect of over 55% in size
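Growth of hTDP1-complemented DT40 Tdp1-knockout cells is measured by ATP luminescence after at least 48 hr compound exposure at 37 °C, with DMSO substituting for the 20 nM CPT used in the parallel screen.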
HT1080-NT tox – kills 2HG-producing HT-1080-NT fibrosarcoma cells | actives 1.6% (n = 360,000) | HT-1080-NT fibrosarcoma viability, CellTiter-Glo ATP luminescence, 48 h | Potency, µM (series often up to 46.1 µM), for the others: at the top dose activity, negative = less viability, hits mostly cytotoxic | AID 686970;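 further: NT is the 2HG producing partner of a matched IDH1 knockdown line; potency means the concentration at half of the fitted maximal effect; 0% = DMSO-treated cells and -100% = media-only wells without cells; nearly all actives have a fitted effect of over 55% in size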
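Viability of the 2HG-overproducing fibrosarcoma line after 48 hours of compound exposure at 37 degrees C was determined by luminescence with CellTiter-Glo, and concentration-effect curves were then fitted and categorized.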
DT40 TDP1 CPT – DT40-hTDP1 cell growth loss with CPT | chicken DT40 Tdp1-/-;hTDP1 cells + 20 nM CPT, ATP luminescence, 48 h | Potency, µM (doses to about 46.2 µM), for inactives: top-dose activity change, negative = growth inhibition, most hits filed as inhibitors | actives 12% (n = 420,000) | AID 686979; further: potency means the concentration at half of the fitted maximal effect; nearly all actives have a fitted effect of over 55% in size
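Chicken DT40 Tdp1-/- cells complemented with human TDP1, 400 cells/well, exposed to compounds plus 20 nM camptothecin for at least 48 h at 37 C; viability read as ATP content by CellTiter-Glo luminescence.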
HT1080 IDH1KD tx – HT-1080 IDH1 knockdown cell toxicity (counter line) | Potency, µM (series often up to 46.1 µM), for inactives: at the highest dose activity, negative = toxicity, usual class: cytotoxic | HT-1080 IDH1 knockdown viability, ATP luminescence, 48 h | actives 2% (n = 360,000);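 further: potency means the concentration at half of the fitted maximal effect; 0% = DMSO wells and -100% = cell-free medium wells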
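IDH1KD HT-1080 cells, 750/well, RPMI + 5% FBS; compound pinned after 2 h settling; 48 h, 37 °C; CellTiter-Glo luminescence; % activity normalised to DMSO and no-cell wells; curves fitted, classed by r2 and efficacy.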
IL-1B inflam inh – inflammasome signaling inhibition, IL-1 beta readout. THP-1 LPS/ATP IL-1B secretion, AlphaLISA, 16 h; hits give low values. activity change, % at 57.5 µM. actives 4.7% (n = 360,000); in the data active means activity change below about -50%; inconclusive means mostly about -30% to -49%
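Secreted IL-1B measured by AlphaLISA bead assay after 16 h compound exposure of THP-1 cells; compounds (final up to 57.5 uM) added 1 h before LPS (250 ng/mL) and ATP (1.25 mM) stimulation; lower signal means less secretion.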
The depositor's hits bear a star; u = inconclusive; x = no result shown; [ ] = remark or other dose. Unless noted, the call rests on the fitted dose curve; in most records, active means well fitted curve in the direction sought with a large enough effect; inconclusive means small, poorly fitted or top-dose-only effect, or another doubt; inactive means no such curve, though single readings can be large; an effect the other way counts as inactive or inconclusive. Unless noted, on the % scale 0 is the no-effect control and ±100 the full control effect.

SMILES	TDP1 cell noCPT	HT1080-NT tox	DT40 TDP1 CPT	HT1080 IDH1KD tx	IL-1B inflam inh
O=C(NCCCl)C1Cc2c(ccc3ccccc23)O1 (configuration not stated)	-19%	12%	1%	13%	36
Cc1ccsc1/C=N/Nc1nc2ccccc2[nH]1	u	-17%	u	-2%	35
Cc1ccc(C)c(N2CCN(C3(c4ccccc4)C(=O)c4ccccc4C3=O)CC2)c1	-23%	x	-10%	x	x
COc1ccc(-c2c(-c3cc(OC)c(OC)c(OC)c3)noc2C)cn1	0.58µM*	u	0.58µM*	1.5µM*	27
CC(Sc1nnc(Cc2ccccc2)n1C)C(=O)NC1CC1 (configuration not stated)	12%	9%[9.24 µM]	-8%	10%	-3
Fc1ccc(-c2cc3nc4c(c(N5CCOCC5)n3n2)CCCC4)cc1	16µM*	u	18µM*	u	u
CCOc1ccc(CN(C)CC(=O)Nc2ccc([N+](=O)[O-])cc2Cl)cc1	18µM*	-4%	u	-9%	0
COc1ccc(N2CCc3c(C)nc4c(OC)cc(OC)cc4c32)c(OC)c1	5.2µM*	u	6.5µM*	u	-58*
COc1cc(/C=N/Nc2nc3ccccc3s2)ccc1OC(=O)c1ccccc1F	4.6µM*	-18%	6.5µM*	u	-71*
CCCCCC1CCC(c2ccc(/C(N)=N/O)cc2)CC1 (configuration not stated)	8.2µM*	-6%	15µM*	1%	8
Cc1ccc(CSc2nc3nc(C)cc(C)n3n2)cc1	-5%	-10%	-2%	-5%	3
COc1ccc2c3c(n(C(=O)OC(C)(C)C)c2c1)C1CC=C(COC(C)=O)CN1CC3 (configuration not stated)	16µM*	-1%	16µM*	1%	4
COc1ccc(CC(N)c2csc(NC(=O)Nc3ccccc3-c3ccccc3)n2)cc1 (configuration not stated)	u	15µM*	u	-9%	-58*
Cc1[nH]c(=O)sc1C(=O)NCc1ccc([N+](=O)[O-])cc1	-26%	4%	u	13%	21
CCOc1ccc(N2CC(O)=C(c3nc4ccccc4c(=O)[nH]3)C2=N)cc1	-20%	8%	-28%	4%	13
Oc1cccc(/C=N\Nc2nncc(-c3ccccc3)n2)c1	u	-17%	u	-4%	-62*
Cc1ccc(CNC(=O)COC(=O)c2ccc(S(=O)(=O)N(C)C)cc2)cc1	-7%	14%	0%	2%	-2
CCOc1ccc2[nH]c(=O)c(CN(CCN3CCCC3)C(=S)Nc3ccccc3OCC)cc2c1	23µM*	u	u	u	-101*
COc1ccc(C#Cc2cccc(-c3nc(C(=O)N4CCN(C)CC4)cc4c3[C@H](CCO)N(S(=O)C(C)(C)C)C4)c2)cc1OC (some centres not stated)	-21%	28%	-29%	-1%	-19
Cc1c(Cl)cccc1NC(=O)NCc1c(-n2cccc2)sc2c1CCCC2	-7%	x	-9%	x	x
Cc1cccc(NC(=O)C(=O)NNC(=O)c2ccc(C(C)(C)C)cc2)c1	u	6.5µM*	u	8.2µM*	-1
COc1ccc(CCNC(=O)COc2ccc(-c3ccccc3)cc2)cc1OC	-1%	5%	-20%	3%	-1
Cc1ccc(COC[C@H](CC(C)C)N2CCN(C(=O)c3cccc(C(F)(F)F)c3)CCC2=O)cc1	u	u	u	u	-5
Cn1ccc2c(-c3ccccc3F)cc3c(c21)C1CCC3C1 (configuration not stated)	-12%	6%	-7%	5%	4
O=C(OCc1cn([C@@H]2CN(Cc3cccs3)[C@@H](c3ccc(Cl)cc3)C[C@H]2O)nn1)c1ccccc1	u	3%	u	8%	-20
SMILES	TDP1 cell noCPT	HT1080-NT tox	DT40 TDP1 CPT	HT1080 IDH1KD tx	IL-1B inflam inh
CCOc1ccc(NC(=O)Cn2nnc(C(=O)NCCc3ccccc3)c2N)cc1	-19%	x	5%	x	x
Cc1ccc(CN(Cc2ccco2)C(=O)c2ccccc2Br)o1	15µM*	x	12µM*	x	x
Cc1cccc(Cn2c(=O)n(CCc3ccccc3)c(=O)c3c(C)c(C)sc32)c1	u	x	21µM*	x	x
COc1ccc(CN(Cc2ccco2)C(=O)COc2ccccc2Cl)cc1	23µM*	x	u	x	x
CCCCC1CCC(C(=O)Nc2ccccc2N2CCOCC2)CC1 (configuration not stated)	u	10%	u	7%	31
Cc1ccccc1C(=O)Nc1cc2c(cc1N1CCCCC1)n(C)c(=O)n2C	12µM*	x	-82%	x	x
COc1ccc(Cl)c(Cn2c(NCc3ccco3)nc3c2c(=O)n(C)c(=O)n3C)c1	3.7µM*	-9%	4.6µM*	0%	9
CC(C)Cn1c(N)c(C(=O)COC(=O)C2CC(=O)N(Cc3ccccc3Cl)C2)c(=O)n(C)c1=O (configuration not stated)	16µM*	u	u	-12%	-61*
CN(c1ccccc1)S(=O)(=O)c1cccc(C(=O)NCc2ccccc2)c1	16µM*	-3%	u	-12%	-14
CCOC(=O)C1=C(COC(=O)c2ccco2)NC(=O)NC1CC (configuration not stated)	-4%	8%	-3%	0%	24
O=S(O)CO	1%	x	14%	x	x
O=C(O)c1cccc(NC(=O)C23CC4CC(C2)CC(n2cnc(Cl)n2)(C4)C3)c1	9%	7%	10%	5%	16
COc1ccc(CCNC(=O)c2ccc(CSc3ccccc3)o2)cc1	-15%	-7%	-9%	-2%	-59*
CN(C)c1ccc(/C=C(\C#N)C(=O)c2ccccc2)cc1	-17%	5%	-26%	-1%	-10
CCOC(=O)CSc1nc2cc(OC)ccc2cc1C#N	23µM*	-6%	16µM*	-13%	4
CCOc1ccccc1-c1nc(-c2ccc(NC(=O)Cc3ccc(OC)cc3)cc2)no1	u	u	u	u	-18
COc1ccc(NC(=O)C2=CC(c3ccc(C)cc3)=NS(=O)(=O)N2C)cc1	23µM*	-2%	16µM*	-1%	2
CCOc1ccc(N(CC(=O)NC2CC3CCC2C3)S(=O)(=O)c2ccc(C)cc2)cc1 (configuration not stated)	u	-11%	16µM*	-15%	0
COc1ccc(-c2noc(CN(C)C(=O)CCCN3C(=O)[C@H]4CC=CC[C@H]4C3=O)n2)cc1	u	-8%	u	-4%	18
COc1ccccc1NC(=O)Cn1c(=O)n(-c2cccc(Cl)c2)c(=O)c2c1c1cc(C)ccc1n2C	-6%	x	-8%	x	x
